KCNH2 WT inh – inhibitors of human wildtype KCNH2 potassium channel | Q12809 | U2OS, BacMam KCNH2, thallium flux FluxOr; active compounds read low | hit rate 0.37% among 340,000 | activity change, % at 1.84 µM;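 active means maximum activity change below -70%; inconclusive means maximum activity change between -70% and -50%; inactive means maximum activity change above -50%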; further: on the % scale 0 is the no-effect control and ±100 the full control effect
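U2OS cells were transduced with wild-type KCNH2 virus (2.03 x 10^8 / mL) for 4 h at room temperature, then cultured overnight at 37 C. Thallium flux was read with FluxOr dye. Rate constants were normalized to DMSO controls.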
TRPV1 potentiator – human TRPV1 potentiation | hit rate 0.02% among 320,000 | potentiation, % at 8.33 µM | AID 540277 | TRPV1-expressing cells, Fluo-8 calcium influx, capsaicin EC20 potentiation | Q8NER1; in the data active means potentiation above about 80%; inconclusive means between about 30% and that limit; further: 0% is about no effect
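Fluo-8 calcium influx in TRPV1-expressing cells, kinetic read (ex 480/em 520 nm). Compound added and read 3 min for agonist activity, followed by capsaicin at EC20 final and 2 min further read for enhancement.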
KCNH2 3.1 block – inhibitors of human KCNH2 3.1 potassium channel isoform | activity change, % (tested at about 1.8 µM) | U2OS KCNH2 3.1, thallium flux FluxOr; active compounds read low | hit rate 0.95% among 340,000;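 active means maximum activity change below -70%; inconclusive means maximum activity change from -70% to -50%; inactive means maximum activity change above -50%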;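 further: thallium influx rate constant from kinetic fluorescence after stimulation buffer; on the % scale 0 is the no-effect control and ±100 the full control effect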
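Virally transduced U2OS (3.1 isoform, 4 h infection in dark at RT) → overnight 37 C → FluxOr + Red40 in HBSS/HEPES, 45 min → stimulation buffer, 2 min kinetic read → rate constant vs DMSO controls.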
TRPV1 agonist – agonists of human vanilloid receptor 1 (TRPV1). Q8NER1. TRPV1-expressing cells, Fluo-8 calcium influx, agonist mode. activation, % at 8.33 µM. hit rate 0.19% among 320,000. AID 540275; in the data active means activation above about 80%; inconclusive means between about 30% and that limit; further: 0% is about no effect
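Cells expressing TRPV1 were dye-loaded with Fluo-8 and read kinetically: 10 s baseline, 3 min after compound (agonist portion), then 2 min after EC20 capsaicin (allosteric enhancer portion). Calcium-bound dye fluorescence at 480/520 nm.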
* = called active by the depositor; i = inactive; ? = inconclusive; · = not tested or not shown. Shown are actives, neighbours in structure and some others; about 1.2% of the full set was active somewhere.

SMILES	KCNH2 WT inh	TRPV1 potentiator	KCNH2 3.1 block	TRPV1 agonist
Cc1ccc(C(=O)NNC(=O)c2n[nH]c(=O)c3ccccc23)cc1C	5.7	-4.3	-79.1*	1.4
CCOC(=O)c1c(S(=O)(=O)NCC(=O)Nc2ccc(OC)cc2)c(C)n(C)c1C	-1.5	-2.6	-162.2*	-1.4
CC(=O)c1cccc(NC(=S)NCCc2ccc(Cl)cc2)c1	-2.2	5.0	-5.3	85.2*
Nc1nonc1-n1nnc(C(=O)N/N=C/c2ccc(OCc3cccc(Cl)c3)cc2)c1CN1CCCCC1	8.3	19.9	4.2	-1.0
COc1ccc(NC(=O)CSc2nnc(-c3cc(C)[nH]n3)n2N)cc1	-0.8	0.6	23.7	3.2
CCN(CC)CCN(CC(=O)N(C1CCCCC1)C1CCCCC1)C(=O)c1ccco1	-4.1	5.2	-41.4	3.6
Cc1ccc(S(=O)(=O)N(C)C[C@@H]2OCc3cnnn3CCCC(=O)N([C@H](C)CO)C[C@@H]2C)cc1	-16.4	·	0.5	·
CC(NC(=O)c1cccs1)c1ccccc1 (stereo unspecified)	5.6	·	-95.1*	·
Fc1cccc(Cl)c1Cn1nnc(-c2ccc(N3CCOCC3)cc2)n1	-5.3	13.3	-5.0	5.9
COc1ccc2cc(-c3ccccc3)c(=O)oc2c1	-13.9	-3.7	-3.5	9.3
Cc1c(OC(C)C(=O)NCc2ccncc2)ccc2c3c(c(=O)oc12)CCCC3 (stereo unspecified)	-9.9	-24.4	-77.8*	?
O=C(c1ccc(NS(=O)(=O)c2ccc3[nH]c(=O)[nH]c3c2)cc1)N1CCN(c2ccccc2O)CC1	-2.1	-8.7	-80.1*	2.7
CC(=O)c1ccc(NC(=O)C(C)N2CCN(C/C=C/c3ccccc3)CC2)cc1 (stereo unspecified)	23.2	-14.4	?	1.5
Cc1cccc(NC(=O)CN(C2=NC3CS(=O)(=O)CC3S2)c2ccccc2F)c1 (stereo unspecified)	1.1	-18.2	4.9	2.5
COc1ccc(-c2cn3c4c(sc3n2)CCCC4)cc1	-6.0	-17.5	·	80.7*
Cc1cc(CCNC=O)c(C)c2c1oc1ccccc12	-10.3	·	-8.9	·
Cc1ccccc1CN1CCc2c(OCC(=O)N3CCCc4ccccc43)cccc2C1=O	-123.3*	1.0	-15.0	-0.8
O=C(N/N=C/c1ccccc1)c1n[nH]c2c1CCCC2	2.0	-19.3	1.5	83.3*
O=C(N/N=C/c1cc([N+](=O)[O-])ccc1Cl)c1cnccn1	-144.0*	3.1	-188.4*	1.9
CCOc1ccc(/C=N/NC(=O)c2ccoc2C)cc1OC	4.1	7.8	17.2	-1.8
CCOC(=O)c1sc2ncn(CC(=O)NCC3CCCO3)c(=O)c2c1C (stereo unspecified)	-4.1	-10.0	-180.5*	2.2
Cc1ccc2nc(NC(=O)C3CCN(S(=O)(=O)c4cccs4)CC3)sc2c1	9.0	-19.9	-80.1*	4.8
COc1ccc(CCNC(=O)c2ccc(CN3CCC(Cc4ccccc4)CC3)cc2)cc1OC	-22.8	-9.2	-92.7*	8.3
O=C(N/N=C/c1cccc([N+](=O)[O-])c1)c1cnccn1	3.2	-0.7	9.3	1.3
Cc1cc(NC(=O)CCCN2C(=O)c3cccnc3C2=O)ccc1Br	-14.0	2.3	-72.0*	1.3
SMILES	KCNH2 WT inh	TRPV1 potentiator	KCNH2 3.1 block	TRPV1 agonist
CC(C)Oc1ccc(NC(=O)Oc2ccccc2)cc1	2.9	-5.0	-206.6*	6.5
COc1ccccc1Nc1nc(N)nc(CN2CCC(Cc3ccccc3)CC2)n1	-155.2*	?	-104.0*	13.0
O=C1c2ccc(Cl)cc2S(=O)(=O)c2cccc(C(=O)N3CCC(Cc4ccccc4)CC3)c21	-6.7	2.6	-33.6	-0.6
O=C(OCc1cn([C@H]2C[C@H](c3ccc(Cl)cc3)N(C(=O)C3CCCCC3)C[C@@H]2O)nn1)c1ccccc1	-36.6	·	-81.8*	·
Cc1ccc(OCCn2cc(/C=N/NC(=O)c3ccncc3)c3ccccc32)cc1	-186.8*	10.8	-5.4	6.5
CCc1ccc2c(CN3CCN(S(=O)(=O)c4cccs4)CC3)cc(=O)oc2c1	-8.1	-3.1	0.6	5.7
N#Cc1ccc(N2C(=O)[C@@H]3C(C(=O)c4ccc5ccccc5n4)=NN[C@@H]3C2=O)cc1	-97.6*	-8.7	0.5	2.6
O=C(CSc1ncccc1C(=O)O)NC1CCCCCCC1	-2.8	7.1	-79.3*	-0.3
COc1ccc(CN(C)CC(O)COc2ccc(C(=O)c3ccccc3)cc2)c(OC)c1OC (stereo unspecified)	-1.9	-12.8	?	1.2
OCCN1C2=NCCCN2c2ccccc21	-1.3	1.4	-9.6	-3.4
CSc1ccc(/C=N/NC(=O)c2ccc(C)c(C)c2)cc1	-2.9	-2.0	-15.1	82.1*
C=C1CC(COc2ccc3c(C)c(Cl)c(=O)oc3c2)(c2ccccc2)OC1=O (stereo unspecified)	-15.2	·	-6.7	·
Cc1cccc(NC(=O)c2ccc(NCCc3ccccc3)c([N+](=O)[O-])c2)c1	-16.2	2.9	-189.5*	3.8
CCCCNC(=S)N(Cc1c(C)noc1C)c1ccccc1	11.6	-35.9	-116.9*	?
Cc1ccc(N2C(=O)c3ccc(C(=O)N4CCN(Cc5ccccc5)CC4)cc3C2=O)cc1	-145.3*	14.5	-201.9*	0.7
C[C@@H]1C(=O)O[C@H]2[C@H](O)[C@@]34[C@H]5C[C@@H](C(C)(C)C)[C@]36[C@@H](OC(=O)[C@@H]6O)O[C@@]4(C(=O)O5)[C@@]12O	-2.1	-4.1	5.8	-2.7
CNC(=O)NC(=O)CSc1nc2sccc2c(=O)n1-c1ccccc1	0.1	?	12.3	-2.9
CN1C[C@@H]2[C@@H]3C(=O)N(C)C(=O)[C@@H]3[C@](Cc3ccccc3)(C1=O)N2C(=O)c1ccccc1	4.3	·	-4.8	·
C=CCOc1ccc(C2NC(=O)c3ccccc3O2)cc1OC (stereo unspecified)	-75.2*	·	6.0	·
CN(C)c1ccc2nc3ccc(=[N+](C)C)cc-3sc2c1	0.1	7.2	-5.7	-2.6
Cc1ccc(NC(=O)c2ncn(CCCN3CCN(Cc4cccc5ccccc45)CC3)n2)cc1C	-12.0	·	-72.0*	·
COc1cc(C2SCCS2)cc(Br)c1Oc1ncccc1[N+](=O)[O-]	3.3	·	-1.7	·
Cc1ccc(NC(=O)CN2CCN(Cc3ccccc3)CC2)c(Br)c1	-38.6	1.2	-87.3*	13.2
COc1ccc(C(=O)N/N=C/c2ccc(OC)c(CN3CCCc4ccccc43)c2)cc1	2.6	3.3	-4.6	3.9
COc1ccc(CCNC(=O)CCCOc2cccc(C)c2C)cc1OC	-3.3	12.6	1.7	83.4*
SMILES	KCNH2 WT inh	TRPV1 potentiator	KCNH2 3.1 block	TRPV1 agonist
O=C(C[n+]1ccc2ccccc2c1)Nc1cc(C(F)(F)F)ccc1Cl	-47.1	-2.0	-82.0*	1.8
CC(C)c1ccc(/C=C/C(=O)N2CCOCC2)cc1	-7.1	7.7	1.7	93.9*
Cc1ccc(N(CC(=O)NC2CCCCC2)C(=O)Cn2nnc(-c3ccc(C)o3)n2)cc1	4.5	16.4	-5.2	2.5
Cc1cc(C)n(-c2nc3ccccc3n3cnnc23)n1	3.0	0.7	-102.5*	-1.7
O=C(C[n+]1ccccc1)Nc1cc(C(F)(F)F)ccc1Cl	18.1	1.3	1.6	1.6
Cc1ccc(C(C)C)c(OCC(O)CN2CCc3ccccc3C2)c1 (stereo unspecified)	-112.9*	-13.2	0.6	14.2

Screening data (PubChem BioAssay)
